Legend:
Assay in all cases: DAPPL (digital affinity profiling via proximity ligation, sequencing); 10 mM Tris-HCl pH 7.5, 50 mM NaCl, 1 mM DTT, 4% glycerol, room temperature, 30 min; GST-TFs on glutathione beads, 16-mer random dsDNA library, 0.1% formaldehyde crosslink after washing; high values mean tight binding
FEV = target: T1, FEV (Homo sapiens, UniProt Q99581 1-238); settings: protein: recombinant; tags: N-terminal GST; dsDNA, one strand shown
T1 sequence: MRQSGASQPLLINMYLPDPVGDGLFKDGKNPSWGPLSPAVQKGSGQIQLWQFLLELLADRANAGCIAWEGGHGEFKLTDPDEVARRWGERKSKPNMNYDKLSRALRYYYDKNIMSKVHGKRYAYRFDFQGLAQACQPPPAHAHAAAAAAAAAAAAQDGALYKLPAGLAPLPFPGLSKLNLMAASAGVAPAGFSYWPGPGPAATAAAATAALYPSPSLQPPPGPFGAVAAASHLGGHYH
Outline: (§1)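 Yeast served to express human transcription factors as GST fusions, which were then captured on glutathione beads and labelled with DNA barcodes. Pooled with a tag-only sample, they were incubated with 200 nmole of a 16-mer random double-stranded DNA library for 30 min at room temperature in Tris/NaCl/DTT/glycerol buffer, washed, crosslinked with 0.1% formaldehyde, ligated by proximity, amplified by PCR and sequenced. Dividing each hexamer's read frequency for a factor by its frequency for the tag-only sample gives the binding signal.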

ETV5 = ETV5 (Homo sapiens, UniProt P41161 1-510); settings: protein: recombinant; tags: N-terminal GST; dsDNA, one strand shown
Chain of ETV5 (P41161 whole entry): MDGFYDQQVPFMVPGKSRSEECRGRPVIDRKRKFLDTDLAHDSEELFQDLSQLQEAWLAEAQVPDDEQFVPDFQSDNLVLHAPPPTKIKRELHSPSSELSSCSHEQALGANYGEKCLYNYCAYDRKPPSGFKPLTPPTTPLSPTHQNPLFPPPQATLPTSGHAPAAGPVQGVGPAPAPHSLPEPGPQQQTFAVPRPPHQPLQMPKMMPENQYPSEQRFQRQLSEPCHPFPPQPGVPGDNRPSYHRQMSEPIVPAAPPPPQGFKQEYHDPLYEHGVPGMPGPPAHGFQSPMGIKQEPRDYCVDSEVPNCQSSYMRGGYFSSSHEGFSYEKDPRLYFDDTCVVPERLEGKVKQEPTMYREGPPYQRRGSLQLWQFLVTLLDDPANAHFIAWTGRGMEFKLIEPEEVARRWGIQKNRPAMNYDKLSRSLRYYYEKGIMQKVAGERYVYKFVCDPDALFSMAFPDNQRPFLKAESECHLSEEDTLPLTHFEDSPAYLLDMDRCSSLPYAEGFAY
Outline: as §1

HSF1 = HSF1 (Homo sapiens, UniProt Q00613 1-529); settings: protein: recombinant; tags: N-terminal GST; chain copies: 3; dsDNA, one strand shown
Chain of HSF1 (Q00613 whole entry): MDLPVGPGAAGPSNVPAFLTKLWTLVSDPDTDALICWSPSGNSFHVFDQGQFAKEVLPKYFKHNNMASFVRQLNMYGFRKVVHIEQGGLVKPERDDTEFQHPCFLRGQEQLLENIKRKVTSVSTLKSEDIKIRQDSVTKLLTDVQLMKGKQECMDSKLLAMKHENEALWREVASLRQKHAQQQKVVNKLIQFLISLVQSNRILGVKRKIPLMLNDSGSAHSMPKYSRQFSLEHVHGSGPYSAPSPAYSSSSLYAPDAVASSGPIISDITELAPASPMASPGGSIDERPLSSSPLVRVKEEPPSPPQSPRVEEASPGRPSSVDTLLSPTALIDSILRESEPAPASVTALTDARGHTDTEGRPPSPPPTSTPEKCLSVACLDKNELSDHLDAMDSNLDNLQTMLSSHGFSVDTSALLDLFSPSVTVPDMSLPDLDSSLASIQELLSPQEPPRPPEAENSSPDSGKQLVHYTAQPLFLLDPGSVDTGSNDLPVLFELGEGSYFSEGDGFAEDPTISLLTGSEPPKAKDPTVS
Outline: as §1

SPIC = target: T2, SPIC (Homo sapiens, UniProt Q8N5J4 1-248); settings: protein: recombinant; tags: N-terminal GST; dsDNA, one strand shown
T2 sequence: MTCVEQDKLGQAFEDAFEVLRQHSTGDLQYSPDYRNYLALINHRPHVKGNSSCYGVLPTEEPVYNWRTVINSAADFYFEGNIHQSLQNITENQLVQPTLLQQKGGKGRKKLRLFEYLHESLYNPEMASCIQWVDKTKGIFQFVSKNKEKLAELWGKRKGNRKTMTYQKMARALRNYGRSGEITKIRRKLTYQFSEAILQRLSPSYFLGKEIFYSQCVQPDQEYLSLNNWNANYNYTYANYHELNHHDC
Outline: as §1

ELF4 = ELF4 (Homo sapiens, UniProt Q99607 1-663); settings: protein: recombinant; tags: N-terminal GST; dsDNA, one strand shown
Chain of ELF4 (Q99607 whole entry): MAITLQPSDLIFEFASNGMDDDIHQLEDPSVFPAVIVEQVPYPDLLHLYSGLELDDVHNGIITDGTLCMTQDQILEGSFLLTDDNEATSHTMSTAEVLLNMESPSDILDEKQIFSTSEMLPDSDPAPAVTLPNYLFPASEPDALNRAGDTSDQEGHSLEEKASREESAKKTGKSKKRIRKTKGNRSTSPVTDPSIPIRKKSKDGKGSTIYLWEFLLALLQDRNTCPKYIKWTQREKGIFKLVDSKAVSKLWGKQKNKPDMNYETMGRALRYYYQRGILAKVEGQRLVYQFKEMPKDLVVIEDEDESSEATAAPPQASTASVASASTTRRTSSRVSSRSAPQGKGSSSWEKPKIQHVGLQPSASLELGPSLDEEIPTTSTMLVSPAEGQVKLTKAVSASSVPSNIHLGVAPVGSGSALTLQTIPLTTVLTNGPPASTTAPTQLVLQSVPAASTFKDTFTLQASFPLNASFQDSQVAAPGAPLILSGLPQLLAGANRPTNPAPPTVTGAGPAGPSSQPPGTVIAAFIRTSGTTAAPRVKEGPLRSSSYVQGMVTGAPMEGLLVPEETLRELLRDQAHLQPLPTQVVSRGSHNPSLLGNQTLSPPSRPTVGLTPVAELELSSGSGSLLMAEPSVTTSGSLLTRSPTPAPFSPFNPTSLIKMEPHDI
Outline: as §1

ELK4 = target: T3, ELK4 (Homo sapiens, UniProt P28324-2 1-405); settings: protein: recombinant; tags: N-terminal GST; dsDNA, one strand shown
T3 sequence: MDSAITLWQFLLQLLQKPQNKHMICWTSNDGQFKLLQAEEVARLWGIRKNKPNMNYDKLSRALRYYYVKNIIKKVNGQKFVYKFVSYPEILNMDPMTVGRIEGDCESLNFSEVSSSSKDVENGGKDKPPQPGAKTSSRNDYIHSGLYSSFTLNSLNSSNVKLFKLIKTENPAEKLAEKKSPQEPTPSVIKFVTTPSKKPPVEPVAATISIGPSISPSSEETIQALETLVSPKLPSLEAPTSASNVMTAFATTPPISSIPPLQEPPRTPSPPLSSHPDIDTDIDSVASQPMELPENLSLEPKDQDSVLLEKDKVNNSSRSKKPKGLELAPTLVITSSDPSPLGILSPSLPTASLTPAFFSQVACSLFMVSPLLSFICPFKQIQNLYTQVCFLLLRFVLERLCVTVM
Outline: as §1

ETV2 = target: T4, ETV2 (Homo sapiens, UniProt O00321 1-342); settings: protein: recombinant; tags: N-terminal GST; dsDNA, one strand shown
T4 sequence: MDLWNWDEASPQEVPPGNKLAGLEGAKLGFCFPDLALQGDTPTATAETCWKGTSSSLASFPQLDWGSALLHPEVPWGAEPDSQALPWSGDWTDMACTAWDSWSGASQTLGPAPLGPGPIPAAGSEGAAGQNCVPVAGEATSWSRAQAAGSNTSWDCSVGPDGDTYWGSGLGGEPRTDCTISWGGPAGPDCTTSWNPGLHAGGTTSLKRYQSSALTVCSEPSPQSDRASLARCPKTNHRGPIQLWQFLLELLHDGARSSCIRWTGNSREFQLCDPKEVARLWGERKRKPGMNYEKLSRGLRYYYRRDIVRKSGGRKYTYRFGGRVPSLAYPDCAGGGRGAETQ
Outline: as §1

CRX = CRX (Homo sapiens, UniProt O43186 1-299); settings: protein: recombinant; tags: N-terminal GST; dsDNA, one strand shown
Chain of CRX (O43186 whole entry): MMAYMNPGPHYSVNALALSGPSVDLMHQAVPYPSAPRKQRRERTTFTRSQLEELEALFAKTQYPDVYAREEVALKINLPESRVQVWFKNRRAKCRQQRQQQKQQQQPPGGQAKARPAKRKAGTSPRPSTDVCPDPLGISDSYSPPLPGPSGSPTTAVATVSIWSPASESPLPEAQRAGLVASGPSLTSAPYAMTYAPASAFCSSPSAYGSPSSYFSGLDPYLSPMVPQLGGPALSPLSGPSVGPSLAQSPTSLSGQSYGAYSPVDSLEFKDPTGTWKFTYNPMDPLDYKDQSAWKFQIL
Outline: as §1

ETV1 = ETV1 (Homo sapiens, UniProt P50549 1-477); settings: protein: recombinant; tags: N-terminal GST; dsDNA, one strand shown
Chain of ETV1 (P50549 whole entry): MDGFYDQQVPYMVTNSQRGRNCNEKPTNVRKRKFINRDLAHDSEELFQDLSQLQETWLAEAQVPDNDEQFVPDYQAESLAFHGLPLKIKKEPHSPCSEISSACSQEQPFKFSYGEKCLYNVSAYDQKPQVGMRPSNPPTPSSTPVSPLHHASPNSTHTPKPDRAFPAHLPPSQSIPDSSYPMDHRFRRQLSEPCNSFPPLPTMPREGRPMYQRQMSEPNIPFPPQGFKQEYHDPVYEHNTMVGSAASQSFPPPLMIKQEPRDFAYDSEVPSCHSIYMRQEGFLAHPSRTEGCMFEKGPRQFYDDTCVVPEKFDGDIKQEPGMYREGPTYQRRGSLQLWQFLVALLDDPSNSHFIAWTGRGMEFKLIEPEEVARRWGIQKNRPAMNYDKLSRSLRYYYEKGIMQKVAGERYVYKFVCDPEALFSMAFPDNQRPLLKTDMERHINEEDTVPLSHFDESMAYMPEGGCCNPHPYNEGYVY
Outline: as §1

ERF = target: T5, ERF (Homo sapiens, UniProt P50548 1-548); settings: protein: recombinant; tags: N-terminal GST; dsDNA, one strand shown
T5 sequence: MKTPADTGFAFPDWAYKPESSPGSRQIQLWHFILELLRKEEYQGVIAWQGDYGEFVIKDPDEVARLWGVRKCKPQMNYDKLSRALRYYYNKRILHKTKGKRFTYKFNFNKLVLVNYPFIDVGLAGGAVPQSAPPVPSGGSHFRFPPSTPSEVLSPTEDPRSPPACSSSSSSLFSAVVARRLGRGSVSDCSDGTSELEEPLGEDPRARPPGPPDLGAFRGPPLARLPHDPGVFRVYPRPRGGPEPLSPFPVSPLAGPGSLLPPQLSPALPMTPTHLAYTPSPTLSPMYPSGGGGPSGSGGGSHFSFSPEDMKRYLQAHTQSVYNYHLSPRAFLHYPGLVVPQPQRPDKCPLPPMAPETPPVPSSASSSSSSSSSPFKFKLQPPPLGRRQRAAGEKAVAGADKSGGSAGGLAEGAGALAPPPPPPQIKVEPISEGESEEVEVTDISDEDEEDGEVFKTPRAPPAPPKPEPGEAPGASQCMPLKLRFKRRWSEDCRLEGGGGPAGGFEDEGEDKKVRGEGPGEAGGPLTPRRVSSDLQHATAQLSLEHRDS
Outline: as §1

ETV3L = target: T6, ETV3L (Homo sapiens, UniProt Q6ZN32 1-361); settings: protein: recombinant; tags: N-terminal GST; dsDNA, one strand shown
T6 sequence: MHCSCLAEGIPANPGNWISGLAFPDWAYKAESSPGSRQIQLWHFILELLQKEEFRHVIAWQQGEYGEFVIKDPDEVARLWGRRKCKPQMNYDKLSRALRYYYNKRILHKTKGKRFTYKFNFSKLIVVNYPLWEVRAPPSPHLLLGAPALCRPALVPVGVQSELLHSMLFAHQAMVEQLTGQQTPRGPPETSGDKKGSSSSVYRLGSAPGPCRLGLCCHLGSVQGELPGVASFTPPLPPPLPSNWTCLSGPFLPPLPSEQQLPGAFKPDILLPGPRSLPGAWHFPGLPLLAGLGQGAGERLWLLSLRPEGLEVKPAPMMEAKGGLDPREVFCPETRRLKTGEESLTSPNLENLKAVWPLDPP
Outline: as §1

ETS2 = target: T7, ETS2 (Homo sapiens, UniProt P15036 1-469); settings: protein: recombinant; tags: N-terminal GST; dsDNA, one strand shown
T7 sequence: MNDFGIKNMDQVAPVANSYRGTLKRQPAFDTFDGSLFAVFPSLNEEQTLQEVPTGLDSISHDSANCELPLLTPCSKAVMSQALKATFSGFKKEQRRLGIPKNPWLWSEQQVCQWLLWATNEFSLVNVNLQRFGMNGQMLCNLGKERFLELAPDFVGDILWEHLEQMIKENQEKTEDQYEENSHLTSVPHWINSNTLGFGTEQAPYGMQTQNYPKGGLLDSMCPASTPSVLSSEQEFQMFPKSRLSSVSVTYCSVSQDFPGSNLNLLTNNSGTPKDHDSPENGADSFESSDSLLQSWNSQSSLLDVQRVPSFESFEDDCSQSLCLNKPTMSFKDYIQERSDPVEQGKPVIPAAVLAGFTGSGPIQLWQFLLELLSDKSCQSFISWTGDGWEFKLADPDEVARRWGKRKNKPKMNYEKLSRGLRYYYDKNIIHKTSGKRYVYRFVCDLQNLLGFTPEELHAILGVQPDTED
Outline: as §1

SPDEF = target: T8, SPDEF (Homo sapiens, UniProt O95238 1-335); settings: protein: recombinant; tags: N-terminal GST; dsDNA, one strand shown
T8 sequence: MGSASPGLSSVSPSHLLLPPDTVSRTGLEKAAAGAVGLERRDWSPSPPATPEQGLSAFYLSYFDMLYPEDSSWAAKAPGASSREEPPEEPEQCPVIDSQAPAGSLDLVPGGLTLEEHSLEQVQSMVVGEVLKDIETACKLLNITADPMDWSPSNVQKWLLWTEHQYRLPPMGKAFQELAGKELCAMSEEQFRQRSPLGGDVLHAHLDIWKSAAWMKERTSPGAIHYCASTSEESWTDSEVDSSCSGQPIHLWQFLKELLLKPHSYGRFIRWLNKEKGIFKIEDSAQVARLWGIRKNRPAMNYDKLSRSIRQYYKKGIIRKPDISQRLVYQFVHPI
Outline: as §1

ETV7 = target: T9, ETV7 (Homo sapiens, UniProt Q9Y603 1-341); settings: protein: recombinant; tags: N-terminal GST; dsDNA, one strand shown
T9 sequence: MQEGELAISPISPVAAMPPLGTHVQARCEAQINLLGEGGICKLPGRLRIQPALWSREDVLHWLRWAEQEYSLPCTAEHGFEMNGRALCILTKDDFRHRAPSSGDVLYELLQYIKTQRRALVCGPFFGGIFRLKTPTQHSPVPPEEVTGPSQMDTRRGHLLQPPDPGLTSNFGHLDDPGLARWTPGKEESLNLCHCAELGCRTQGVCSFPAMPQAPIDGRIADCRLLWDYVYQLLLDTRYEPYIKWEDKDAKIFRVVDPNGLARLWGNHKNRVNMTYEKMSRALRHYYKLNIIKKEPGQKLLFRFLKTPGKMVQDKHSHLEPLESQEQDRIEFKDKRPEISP
Outline: as §1

ELF5 = target: T10, ELF5 (Homo sapiens, UniProt Q9UKW6-2 1-255); settings: protein: recombinant; tags: N-terminal GST; dsDNA, one strand shown
T10 sequence: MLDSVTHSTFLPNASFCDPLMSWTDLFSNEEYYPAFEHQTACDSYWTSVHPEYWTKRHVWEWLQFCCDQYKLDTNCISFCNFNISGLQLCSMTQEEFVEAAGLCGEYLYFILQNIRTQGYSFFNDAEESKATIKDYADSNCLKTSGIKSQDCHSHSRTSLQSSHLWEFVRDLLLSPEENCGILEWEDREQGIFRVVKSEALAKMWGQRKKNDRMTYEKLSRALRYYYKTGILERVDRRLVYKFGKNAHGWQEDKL
Outline: as §1

ETV3 = target: T11, ETV3 (Homo sapiens, UniProt P41162-2 1-143); settings: protein: recombinant; tags: N-terminal GST; dsDNA, one strand shown
T11 sequence: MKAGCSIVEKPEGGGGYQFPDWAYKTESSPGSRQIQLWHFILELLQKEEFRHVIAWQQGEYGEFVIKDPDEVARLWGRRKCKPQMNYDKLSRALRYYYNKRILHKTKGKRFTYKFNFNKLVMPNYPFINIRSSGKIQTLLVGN
Outline: as §1

ETV6 = ETV6 (Homo sapiens, UniProt P41212 1-452); settings: protein: recombinant; tags: N-terminal GST; dsDNA, one strand shown
Chain of ETV6 (P41212 whole entry): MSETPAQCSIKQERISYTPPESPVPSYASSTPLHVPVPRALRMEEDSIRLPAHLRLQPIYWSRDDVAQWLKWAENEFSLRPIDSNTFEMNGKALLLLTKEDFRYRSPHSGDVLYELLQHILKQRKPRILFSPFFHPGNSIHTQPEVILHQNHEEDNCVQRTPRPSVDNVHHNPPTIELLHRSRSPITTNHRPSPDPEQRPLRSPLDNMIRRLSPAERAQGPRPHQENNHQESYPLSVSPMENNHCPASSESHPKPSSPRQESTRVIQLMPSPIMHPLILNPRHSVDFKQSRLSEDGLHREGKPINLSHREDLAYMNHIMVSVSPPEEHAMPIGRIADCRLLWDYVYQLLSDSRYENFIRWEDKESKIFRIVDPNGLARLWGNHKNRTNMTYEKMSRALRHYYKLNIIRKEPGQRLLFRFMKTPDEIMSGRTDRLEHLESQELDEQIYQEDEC
Outline: as §1

ELF3 = target: T12, ELF3 (Homo sapiens, UniProt P78545 1-371); settings: protein: recombinant; tags: N-terminal GST; dsDNA, one strand shown
T12 sequence: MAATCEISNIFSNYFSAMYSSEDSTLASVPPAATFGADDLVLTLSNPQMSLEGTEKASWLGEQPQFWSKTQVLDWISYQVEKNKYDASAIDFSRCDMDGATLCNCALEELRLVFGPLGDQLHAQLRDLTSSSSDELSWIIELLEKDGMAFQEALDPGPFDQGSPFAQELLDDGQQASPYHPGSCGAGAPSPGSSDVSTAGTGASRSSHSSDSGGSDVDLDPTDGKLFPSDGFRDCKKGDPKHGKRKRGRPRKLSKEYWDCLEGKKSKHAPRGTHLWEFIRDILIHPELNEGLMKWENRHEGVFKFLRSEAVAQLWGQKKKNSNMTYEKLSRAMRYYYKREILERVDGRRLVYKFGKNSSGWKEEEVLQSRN
Outline: as §1

Sequence	binding signal (FEV)	binding signal (ETV5)	binding signal (HSF1)	binding signal (SPIC)	binding signal (ELF4)	binding signal (ELK4)	binding signal (ETV2)	binding signal (CRX)	binding signal (ETV1)	binding signal (ERF)	binding signal (ETV3L)	binding signal (ETS2)	binding signal (SPDEF)	binding signal (ETV7)	binding signal (ELF5)	binding signal (ETV3)	binding signal (ETV6)	binding signal (ELF3)
GATTTG	1.11 fold enrichment (6-mer frequency, TF over GST control)	1.25 fold enrichment (6-mer frequency, TF over GST control)	1.39 fold enrichment (6-mer frequency, TF over GST control)	1.17 fold enrichment (6-mer frequency, TF over GST control)	1.13 fold enrichment (6-mer frequency, TF over GST control)	1.19 fold enrichment (6-mer frequency, TF over GST control)	1.19 fold enrichment (6-mer frequency, TF over GST control)	1.78 fold enrichment (6-mer frequency, TF over GST control)	1.14 fold enrichment (6-mer frequency, TF over GST control)	1.12 fold enrichment (6-mer frequency, TF over GST control)	1.18 fold enrichment (6-mer frequency, TF over GST control)	1.14 fold enrichment (6-mer frequency, TF over GST control)	1.19 fold enrichment (6-mer frequency, TF over GST control)	1.15 fold enrichment (6-mer frequency, TF over GST control)	1.05 fold enrichment (6-mer frequency, TF over GST control)	1.1 fold enrichment (6-mer frequency, TF over GST control)	1.09 fold enrichment (6-mer frequency, TF over GST control)	–
AAGCAA	1.05 fold enrichment (6-mer frequency, TF over GST control)	1.11 fold enrichment (6-mer frequency, TF over GST control)	1.04 fold enrichment (6-mer frequency, TF over GST control)	1.03 fold enrichment (6-mer frequency, TF over GST control)	1.06 fold enrichment (6-mer frequency, TF over GST control)	1.08 fold enrichment (6-mer frequency, TF over GST control)	1.01 fold enrichment (6-mer frequency, TF over GST control)	–	1.08 fold enrichment (6-mer frequency, TF over GST control)	1.01 fold enrichment (6-mer frequency, TF over GST control)	1.01 fold enrichment (6-mer frequency, TF over GST control)	1.11 fold enrichment (6-mer frequency, TF over GST control)	–	1.05 fold enrichment (6-mer frequency, TF over GST control)	1.03 fold enrichment (6-mer frequency, TF over GST control)	1.12 fold enrichment (6-mer frequency, TF over GST control)	1.02 fold enrichment (6-mer frequency, TF over GST control)	1.09 fold enrichment (6-mer frequency, TF over GST control)

Source: publication PMC7862700, “An all-to-all approach to the identification of sequence-specific readers for epigenetic DNA modifications on cytosine”
